Design in all cases: scale not given: direction of the effect not stated beside the values
Experiment [1] addresses Protein translocase subunit SecA (Escherichia coli (strain K12)) (UniProt P10408). As to the kind of experiment: Assay to Identify E. coli SecA ATPase Inhibitors. Type of experiment: functional. The note with it: 30 µM.
Experiment [2] concerns the target T1, Ubiquitin-activating enzyme e1, putative (Leishmania donovani (strain BPK282A1)) (UniProt E9BSI1).
T1 sequence (whole entry): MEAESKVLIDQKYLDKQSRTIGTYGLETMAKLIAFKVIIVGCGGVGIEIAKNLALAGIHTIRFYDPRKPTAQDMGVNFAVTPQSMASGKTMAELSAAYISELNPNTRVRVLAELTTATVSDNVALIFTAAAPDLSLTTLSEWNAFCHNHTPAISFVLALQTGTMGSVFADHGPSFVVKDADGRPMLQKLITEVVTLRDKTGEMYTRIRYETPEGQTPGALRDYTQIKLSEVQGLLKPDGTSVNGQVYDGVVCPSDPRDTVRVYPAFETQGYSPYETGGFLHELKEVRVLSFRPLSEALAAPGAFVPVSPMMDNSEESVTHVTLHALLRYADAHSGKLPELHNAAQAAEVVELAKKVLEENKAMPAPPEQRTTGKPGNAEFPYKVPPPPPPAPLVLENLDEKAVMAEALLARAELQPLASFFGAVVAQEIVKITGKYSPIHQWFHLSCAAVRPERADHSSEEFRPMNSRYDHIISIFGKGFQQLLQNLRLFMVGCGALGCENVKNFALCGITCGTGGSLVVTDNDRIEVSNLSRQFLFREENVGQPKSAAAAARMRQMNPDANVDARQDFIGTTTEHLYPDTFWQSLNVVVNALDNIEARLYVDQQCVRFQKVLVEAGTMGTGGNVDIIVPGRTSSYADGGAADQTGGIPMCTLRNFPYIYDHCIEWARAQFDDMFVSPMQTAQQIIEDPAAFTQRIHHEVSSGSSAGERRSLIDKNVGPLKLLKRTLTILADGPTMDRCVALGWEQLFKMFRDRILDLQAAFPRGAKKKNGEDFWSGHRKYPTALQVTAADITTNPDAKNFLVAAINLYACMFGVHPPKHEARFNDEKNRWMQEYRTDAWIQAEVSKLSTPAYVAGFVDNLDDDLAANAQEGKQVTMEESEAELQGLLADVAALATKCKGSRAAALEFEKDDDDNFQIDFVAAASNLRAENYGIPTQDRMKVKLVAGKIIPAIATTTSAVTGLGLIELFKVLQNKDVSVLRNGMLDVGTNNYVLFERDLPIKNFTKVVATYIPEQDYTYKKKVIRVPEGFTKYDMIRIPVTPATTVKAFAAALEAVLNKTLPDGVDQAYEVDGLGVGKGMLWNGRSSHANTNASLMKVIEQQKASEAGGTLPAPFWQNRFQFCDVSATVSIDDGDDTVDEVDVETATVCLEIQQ
The experiment in a line: Leishmania donovani Ubiquitin Activating Enzyme (LdE1). Type of experiment: functional. As to conditions: 30 µM.

Experiment [3] has as its target AMP-activated protein kinase, AMPK (Homo sapiens) (UniProt P54646+O43741+P54619+Q9UGJ0+Q9Y478+Q13131+Q9UGI9). As to the kind of experiment: AMP-dependent Kinase enzyme assay. An in vitro enzyme assay that detects ADP turnover that is directly proportional to AMPK activity. This uses naive AMPK that is activated during the assay with MK-8722. Type of experiment: functional. As to conditions: 30 µM.

Experiment [4] concerns the target Sialic acid-binding Ig-like lectin 9 (Homo sapiens) (UniProt Q9Y336). As to the kind of experiment: Hs-Siglec9 ALPHAscreen SOP 20170721. The note with it: 10 µM. A general note: Bead proximity is the source of the signal in Alpha formats.
In the next experiment the test system is Trypanosoma cruzi. As to the kind of experiment: Trypanosoma cruzi phosphomannomutase and mannose-1-phosphate guanylyltransferase assay. The note with it: 10 µM. Type of experiment: functional.
The target in experiment [5] is T2, Arginase-2, mitochondrial (Homo sapiens) (UniProt P78540).
T2 sequence (whole entry): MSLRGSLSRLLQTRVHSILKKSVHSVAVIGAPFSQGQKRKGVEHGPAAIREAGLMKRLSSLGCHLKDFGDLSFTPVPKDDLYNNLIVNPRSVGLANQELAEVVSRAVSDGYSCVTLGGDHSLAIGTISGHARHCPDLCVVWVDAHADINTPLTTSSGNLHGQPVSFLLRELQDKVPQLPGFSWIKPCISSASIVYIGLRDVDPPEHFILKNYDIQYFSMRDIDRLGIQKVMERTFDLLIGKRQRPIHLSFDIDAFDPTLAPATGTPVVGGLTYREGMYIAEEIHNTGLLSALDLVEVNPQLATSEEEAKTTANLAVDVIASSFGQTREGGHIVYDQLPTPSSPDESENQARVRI
The experiment in a line: in vitro enzyme assay to detect the production of urea directly proportional to the activity of Arginase II. Further: in the data most compounds retested in dose-response had high values. Type of experiment: functional. As to conditions: 33.3 µM.

The target of experiment [6] is T3, Proteasome subunit beta (Trypanosoma cruzi) (UniProt O96673).
T3 sequence (whole entry): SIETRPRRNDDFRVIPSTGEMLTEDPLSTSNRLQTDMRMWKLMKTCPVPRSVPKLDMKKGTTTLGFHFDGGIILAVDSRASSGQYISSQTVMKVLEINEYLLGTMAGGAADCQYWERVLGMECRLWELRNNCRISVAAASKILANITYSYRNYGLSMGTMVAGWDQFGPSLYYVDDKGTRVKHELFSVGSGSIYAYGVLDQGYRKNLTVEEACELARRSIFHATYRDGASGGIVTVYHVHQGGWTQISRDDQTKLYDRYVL
The experiment in a line: Trypanosoma cruzi proteasome chymotrypsin-like activity (TcProtChymo) assay. Further: in the data most compounds retested in dose-response had high values. Type of experiment: functional. The note with it: 9.37 µM.

The species entered for the next experiment is Homo sapiens. The experiment in a line: To identify inhibition of the IFN signalling (Jak-Stat) pathway via expression of an eGFP reporter gene under the control of an IFN-stimulated response element (ISRE) containing MxA promoter. Type of experiment: functional. As to conditions: 30 µM. A general note: In a reporter assay the amount or activity of a reporter protein is the signal.

Experiment [7] deals with T4, Tyrosyl-tRNA synthetase, putative (Trypanosoma cruzi (strain CL Brener)) (UniProt Q4DSP6).
T4 sequence (whole entry): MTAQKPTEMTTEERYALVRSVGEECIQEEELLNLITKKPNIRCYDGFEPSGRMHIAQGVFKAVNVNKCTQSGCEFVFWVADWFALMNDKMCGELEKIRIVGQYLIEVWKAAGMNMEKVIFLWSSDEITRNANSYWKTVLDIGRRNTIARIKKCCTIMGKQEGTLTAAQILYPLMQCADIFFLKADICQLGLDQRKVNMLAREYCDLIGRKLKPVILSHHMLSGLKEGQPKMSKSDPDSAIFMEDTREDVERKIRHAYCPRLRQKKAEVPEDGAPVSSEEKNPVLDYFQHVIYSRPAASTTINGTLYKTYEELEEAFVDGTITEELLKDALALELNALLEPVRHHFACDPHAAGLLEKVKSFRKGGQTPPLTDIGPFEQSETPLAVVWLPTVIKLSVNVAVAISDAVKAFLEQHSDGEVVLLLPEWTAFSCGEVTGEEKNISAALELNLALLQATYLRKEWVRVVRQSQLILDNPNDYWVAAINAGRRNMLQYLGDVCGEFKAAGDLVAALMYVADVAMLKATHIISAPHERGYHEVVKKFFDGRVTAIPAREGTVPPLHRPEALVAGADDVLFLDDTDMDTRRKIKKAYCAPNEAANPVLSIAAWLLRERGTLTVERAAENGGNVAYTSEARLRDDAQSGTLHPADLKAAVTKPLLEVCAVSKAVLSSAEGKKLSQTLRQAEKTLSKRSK
As to the kind of experiment: Trypanosoma cruzi tyrosyl tRNA synthetase (TcYRS) _High Tyrosine SOP. Further: in the data most compounds retested in dose-response had high values. Type of experiment: functional. The note with it: 30 µM.

The target of experiment [8] is T4, Tyrosyl-tRNA synthetase, putative (Trypanosoma cruzi (strain CL Brener)). The experiment in a line: Trypanosoma cruzi tyrosyl tRNA synthetase (TcYRS) SOP. Type of experiment: functional. As to conditions: 30 µM.
Experiment [9] addresses Chromo domain-containing protein 1 (Saccharomyces cerevisiae (strain ATCC 204508 / S288c) (Baker's yeast)) (UniProt P32657). The experiment in a line: ScCHD-1 Enzyme Inhibition Assay. Further: in the data most compounds retested in dose-response had high values. Type of experiment: functional. The note with it: 30 µM.

Among the data in ChEMBL document CHEMBL3988442, “University of Dundee, Small-Polar-MMV Screening Library” (2021) are Percent Effect values, retold here.

For some of these results: Results with a measured potency or affinity are listed apart.

Sequence of Chromo domain-containing protein 1 (Saccharomyces cerevisiae (strain ATCC 204508 / S288c) (Baker's yeast)) (P32657 whole entry, the tested form may be a part): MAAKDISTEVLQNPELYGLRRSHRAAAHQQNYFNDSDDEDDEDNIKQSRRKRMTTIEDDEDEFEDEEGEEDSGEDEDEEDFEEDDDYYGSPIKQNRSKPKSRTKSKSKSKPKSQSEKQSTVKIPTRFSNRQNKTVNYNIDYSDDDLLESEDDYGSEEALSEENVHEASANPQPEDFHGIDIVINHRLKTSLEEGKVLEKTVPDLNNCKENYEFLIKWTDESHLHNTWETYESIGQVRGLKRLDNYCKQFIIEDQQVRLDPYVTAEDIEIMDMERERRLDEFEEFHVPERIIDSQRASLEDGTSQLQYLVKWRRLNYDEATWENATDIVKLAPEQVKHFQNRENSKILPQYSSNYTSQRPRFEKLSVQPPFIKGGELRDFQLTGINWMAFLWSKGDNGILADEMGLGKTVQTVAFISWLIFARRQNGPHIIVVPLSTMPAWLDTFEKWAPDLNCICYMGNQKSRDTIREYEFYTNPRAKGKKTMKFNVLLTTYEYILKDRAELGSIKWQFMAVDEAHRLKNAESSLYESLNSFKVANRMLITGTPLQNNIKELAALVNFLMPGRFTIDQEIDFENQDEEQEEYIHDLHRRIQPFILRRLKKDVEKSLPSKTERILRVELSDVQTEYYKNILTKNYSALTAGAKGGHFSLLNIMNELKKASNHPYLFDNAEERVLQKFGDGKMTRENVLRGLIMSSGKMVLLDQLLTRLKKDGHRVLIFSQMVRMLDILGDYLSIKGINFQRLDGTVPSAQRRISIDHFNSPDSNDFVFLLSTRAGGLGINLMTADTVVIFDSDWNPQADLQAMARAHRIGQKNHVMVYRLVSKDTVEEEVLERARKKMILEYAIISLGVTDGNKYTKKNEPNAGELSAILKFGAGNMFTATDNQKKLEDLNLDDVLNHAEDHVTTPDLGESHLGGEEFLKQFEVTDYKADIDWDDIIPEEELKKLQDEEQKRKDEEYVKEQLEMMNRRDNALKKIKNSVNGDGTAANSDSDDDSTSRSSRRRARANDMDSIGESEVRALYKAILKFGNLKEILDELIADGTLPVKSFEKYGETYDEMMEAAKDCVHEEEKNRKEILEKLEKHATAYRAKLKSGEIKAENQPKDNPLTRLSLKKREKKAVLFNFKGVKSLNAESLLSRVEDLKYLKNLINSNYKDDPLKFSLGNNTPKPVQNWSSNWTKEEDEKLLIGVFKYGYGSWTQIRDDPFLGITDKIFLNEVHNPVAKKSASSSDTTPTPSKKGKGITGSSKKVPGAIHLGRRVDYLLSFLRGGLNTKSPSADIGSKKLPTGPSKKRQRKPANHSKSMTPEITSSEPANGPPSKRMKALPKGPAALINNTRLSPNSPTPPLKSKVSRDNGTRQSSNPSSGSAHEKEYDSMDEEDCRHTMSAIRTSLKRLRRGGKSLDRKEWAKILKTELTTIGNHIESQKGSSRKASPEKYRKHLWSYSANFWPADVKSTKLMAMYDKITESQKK
Sequence of Sialic acid-binding Ig-like lectin 9 (Homo sapiens) (Q9Y336 whole entry): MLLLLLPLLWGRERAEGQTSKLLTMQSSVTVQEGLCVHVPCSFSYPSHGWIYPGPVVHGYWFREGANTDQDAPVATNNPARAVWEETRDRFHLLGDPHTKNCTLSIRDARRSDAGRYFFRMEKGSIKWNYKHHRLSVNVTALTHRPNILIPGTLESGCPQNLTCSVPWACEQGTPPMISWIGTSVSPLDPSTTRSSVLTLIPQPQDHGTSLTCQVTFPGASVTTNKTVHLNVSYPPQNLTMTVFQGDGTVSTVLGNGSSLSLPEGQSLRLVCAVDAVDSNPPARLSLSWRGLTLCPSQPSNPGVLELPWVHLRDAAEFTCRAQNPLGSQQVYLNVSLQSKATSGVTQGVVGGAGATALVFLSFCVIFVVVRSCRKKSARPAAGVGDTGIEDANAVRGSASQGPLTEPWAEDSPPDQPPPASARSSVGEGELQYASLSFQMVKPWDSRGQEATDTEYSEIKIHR
Sequence of Protein translocase subunit SecA (Escherichia coli (strain K12)) (P10408 whole entry): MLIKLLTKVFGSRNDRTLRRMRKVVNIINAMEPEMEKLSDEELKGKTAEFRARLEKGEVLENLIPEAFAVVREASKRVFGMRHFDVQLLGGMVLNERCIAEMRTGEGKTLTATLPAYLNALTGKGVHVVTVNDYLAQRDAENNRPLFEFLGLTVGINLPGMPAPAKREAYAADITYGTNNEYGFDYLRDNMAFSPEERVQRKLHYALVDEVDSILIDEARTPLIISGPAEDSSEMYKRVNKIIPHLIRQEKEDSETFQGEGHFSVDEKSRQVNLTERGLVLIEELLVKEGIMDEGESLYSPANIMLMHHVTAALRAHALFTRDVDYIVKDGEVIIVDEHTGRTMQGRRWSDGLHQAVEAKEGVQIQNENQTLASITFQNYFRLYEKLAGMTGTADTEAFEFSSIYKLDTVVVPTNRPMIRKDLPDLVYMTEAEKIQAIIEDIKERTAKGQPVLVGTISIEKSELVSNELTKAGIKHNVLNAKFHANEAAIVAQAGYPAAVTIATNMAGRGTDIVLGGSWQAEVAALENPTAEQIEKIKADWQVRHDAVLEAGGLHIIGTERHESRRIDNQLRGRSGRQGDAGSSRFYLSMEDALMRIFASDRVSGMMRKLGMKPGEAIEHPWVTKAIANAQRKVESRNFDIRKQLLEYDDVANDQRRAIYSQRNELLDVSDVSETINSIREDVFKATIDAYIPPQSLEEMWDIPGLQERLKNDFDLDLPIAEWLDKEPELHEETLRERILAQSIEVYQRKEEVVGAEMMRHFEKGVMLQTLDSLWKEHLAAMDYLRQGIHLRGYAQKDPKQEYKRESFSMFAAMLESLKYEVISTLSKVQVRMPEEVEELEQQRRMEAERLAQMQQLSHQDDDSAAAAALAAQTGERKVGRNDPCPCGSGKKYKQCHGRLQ

`Cc1ccc(CN2CCn3c(C(=O)N(C)C)cnc3C2)s1`: the Percent Effect is -2.48% in experiment [1]; 10.7% in [2]; 8.35% in experiment [3]; -0.423% in [4]; -4.53% in the experiment with Trypanosoma cruzi; 3.5% in experiment [5]. For the same compound, the Percent Effect is 7.67% in [6]; 3.77% in the experiment listed under Homo sapiens; 3.19% in [7]; 8.97% in experiment [8]; -5.78% in [9].

Take `CC(=O)Nc1ncc(S(=O)(=O)Nc2ccc(F)cc2F)s1`: the Percent Effect in experiment [1] is -1.2%; in [2], 9.33%; in [3], -2.12%; in [4], -4.17%; in the experiment with Trypanosoma cruzi, -6.68%; in experiment [5] it was -5.11%. Further, the Percent Effect was 19% in experiment [6]; 12.9% in the experiment listed under Homo sapiens; 3.17% in experiment [7]; 10.3% in experiment [8]; -9.04% in experiment [9].

Regarding `Cc1nc(CN(C)C2CCN(Cc3nc4ccccc4s3)C2)no1` (stereo unspecified), the Percent Effect in experiment [1] is -6.59%; in experiment [2], 5.26%; in [3], -8.48%; in experiment [4], 14.1%; in the experiment on Trypanosoma cruzi, 4.95%; in experiment [5], 1.8%. Further, the Percent Effect in experiment [6] is 3.81%; in the experiment listed under Homo sapiens, -14.2%; in experiment [7] it was 10.3%; in [8] it was 25.9%; in experiment [9] it was -8.21%.

As for `CN(CCNC(=O)Nc1ccncc1)C1CCCCC1`, the Percent Effect in experiment [1] was -4.37%; in experiment [2], 21.6%; in experiment [3], -4.55%; in experiment [4], 6.96%; in the experiment on Trypanosoma cruzi, 8.21%; in experiment [5] it was -0.401%. Also, the Percent Effect is 16.6% in experiment [6]; 8.26% in the experiment listed under Homo sapiens; 5.42% in [7]; 23.5% in [8]; -11% in experiment [9].

As for `COCC1c2nnn(CC3CC3)c2CCN1C(=O)c1cccc(F)c1` (stereo unspecified), the Percent Effect was -5.76% in [1]; 0% in experiment [2]; -4.62% in experiment [3]; 0.968% in [4]; -4.59% in the experiment with Trypanosoma cruzi; -0.248% in experiment [5]. The Percent Effect in experiment [6] was 3%; in the experiment filed under Homo sapiens, 10%; in experiment [7], 5.38%; in experiment [8], 6.17%; in experiment [9], 1.63%.

With `c1nc(CCC2CCCN2)cc(N2CCCOCC2)n1` (stereo unspecified), the Percent Effect in experiment [1] was -4.1%; in [2], 9.46%; in [3], 11.8%; in experiment [4], -4.56%; in the experiment with Trypanosoma cruzi, -6.13%; in experiment [5] it was -3.02%. Further, the Percent Effect in [6] is 9.36%; in the experiment filed under Homo sapiens, 10.3%; in experiment [7], 3.23%; in experiment [8] it was 6.49%; in [9] it was -5.74%.

Take `Cc1cc(C)n(CCCNC(=O)C(C)NC(=O)c2ccccc2Cl)n1` (stereo unspecified): the Percent Effect in [1] was -2.06%; in [2], 5.26%; in experiment [3], 4.16%; in experiment [4], -4.01%; in the experiment on Trypanosoma cruzi it was -2.63%; in experiment [5] it was 0%. In addition, the Percent Effect is 6.81% in experiment [6]; -13.1% in the experiment listed under Homo sapiens; 5.32% in experiment [7]; 10.4% in experiment [8]; -5.43% in experiment [9].

`Cc1nc(CN2CCCN(C(=O)c3ccccn3)CC2)oc1C`: the Percent Effect in experiment [1] was -1.98%; in experiment [2], 7.79%; in experiment [3] it was 0.524%; in [4] it was -0.904%; with Trypanosoma cruzi, -0.686%; in experiment [5], 4%. The Percent Effect in experiment [6] is 10.8%; in the experiment filed under Homo sapiens, 33%; in experiment [7], 2.86%; in experiment [8], 11.8%; in [9], -5.21%.

As to `Cc1cc(C)n(C2CCCN(C(=O)c3cccc4[nH]ncc34)C2)n1` (stereo unspecified), the Percent Effect is -5.51% in [1]; -13.5% in experiment [2]; 6.86% in experiment [3]; -7.42% in experiment [4]; -4.49% in the experiment on Trypanosoma cruzi; -1.67% in experiment [5]. Also, the Percent Effect was 7.69% in experiment [6]; -0.356% in the experiment filed under Homo sapiens; 6.93% in experiment [7]; 3.66% in [8]; 2.88% in experiment [9].

With `CC(=O)N1CCCCC1c1nc2c(c(N3CCCCC3)n1)CN(C)CC2` (stereo unspecified), the Percent Effect is 0.622% in [1]; -9.46% in [2]; 2.5% in [3]; 0.77% in experiment [4]; 1.38% with Trypanosoma cruzi; -3.48% in experiment [5]. Besides, the Percent Effect was 23.4% in [6]; 11.2% in the experiment listed under Homo sapiens; 15.1% in experiment [7]; 14.3% in experiment [8]; -9.65% in experiment [9].

Take `O=C(c1ccc(F)c(F)c1)N1CCCC(Nc2ccc(F)cc2)C1` (stereo unspecified): the Percent Effect was -2.99% in [1]; -2.7% in [2]; -4.26% in [3]; 1.48% in experiment [4]; 6.56% with Trypanosoma cruzi; -2.86% in experiment [5]. The Percent Effect in experiment [6] was 2.59%; in the experiment listed under Homo sapiens it was 19.7%; in [7] it was 6.88%; in experiment [8], 7.32%; in experiment [9], -2.35%.
